CHX counter – counter-screen hit for Shiga toxin inhibitors, cycloheximide; cell reporter, cycloheximide protein synthesis inhibition counterscreen; max response, %; 12% of 300,000 active; in the data active = max response mostly above about 13%, no sharp cut-off; inactive = mostly below about 14%; also: read at 38.3 µM for the half of the compounds with a filed dose; 0% is about no effect
Tb PYK inh – inhibitors of Trypanosoma brucei pyruvate kinase; Q57TT1; Potency, µM (series often up to 76.8 µM), for inactives: top-dose activity, negative = inhibition, most hits filed as inhibitors; 0.12% of 410,000 active; AID 624173; TbPYK enzyme, Kinase-Glo Plus ATP luminescence, 45 min; also: potency is read from the fitted curve at half-maximal effect; % is scaled to controls: 0 for no effect and ±100 for the full control effect; nearly all actives have a fitted effect of over 50% in size
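ADP (130 uM final) triggers the TbPYK reaction after compound addition; incubation is 45 min at room temperature. Kinase-Glo Plus is then added and luminescence imaged. Normalized data are fitted to concentration-effect curves.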
LmPK inh – blocks Leishmania mexicana pyruvate kinase activity. AID 1721. 0.37% of 290,000 active. Q27686. purified LmPK, Kinase-Glo ATP luminescence, 1 h. Potency, µM (doses to about 57.5 µM), for the others: top-dose activity change, negative = inhibition, actives largely listed as inhibitors; also: potency is read from the fitted curve at half-maximal effect; % is scaled to controls: 0 for no effect and ±100 for the full control effect
Target sequence (Q27686 whole entry, looked up): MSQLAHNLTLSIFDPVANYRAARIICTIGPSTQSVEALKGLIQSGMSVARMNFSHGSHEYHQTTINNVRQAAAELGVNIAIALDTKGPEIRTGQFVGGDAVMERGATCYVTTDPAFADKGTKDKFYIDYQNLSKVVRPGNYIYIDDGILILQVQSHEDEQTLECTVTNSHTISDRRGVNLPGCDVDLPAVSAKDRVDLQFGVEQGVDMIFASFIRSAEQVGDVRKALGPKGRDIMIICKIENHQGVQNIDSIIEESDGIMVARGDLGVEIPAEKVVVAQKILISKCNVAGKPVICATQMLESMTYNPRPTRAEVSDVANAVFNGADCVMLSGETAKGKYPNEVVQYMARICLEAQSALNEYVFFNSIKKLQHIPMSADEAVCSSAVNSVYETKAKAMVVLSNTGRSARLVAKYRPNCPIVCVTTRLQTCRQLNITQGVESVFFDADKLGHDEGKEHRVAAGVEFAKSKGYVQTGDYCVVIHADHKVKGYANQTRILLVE
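Purified LmPK (0.1 nM) with 0.5 mM PEP and 0.1 mM ADP in imidazole buffer pH 7.2 with MgCl2/KCl, 1 h at room temperature. ATP formed was read by luciferase luminescence and normalized to no-enzyme and uninhibited controls.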
Sm TGR inh – inhibitors of Schistosoma mansoni thioredoxin glutathione reductase. Q962Y6. purified TGR, DTNB reduction, TNB absorbance 405 nm. Potency, µM (highest dose often 114 µM), for the others: top-dose activity change, negative = inhibition, hits mostly inhibitors. 3% of 360,000 active. AID 485364; also: potency is read from the fitted curve at half-maximal effect; % is scaled to controls: 0 for no effect and ±100 for the full control effect; nearly all actives have a fitted effect of over 60% in size
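TGR 20 nM + NADPH 100 uM (dispensed conc.), cpd preinc 15 min RT; start with NADPH (500 uM addition) then DTNB (15 mM addition). Kinetic TNB absorbance, 405 nm filter. Four-parameter Hill fit across titration.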
Giardia FBPA inh – Giardia lamblia aldolase inhibition. A8B2U2. purified Giardia FBPA. Potency, µM (top dose mostly 59.6 µM), for inactives: at the highest dose activity, negative = inhibition, hits mostly inhibitors. 0.71% of 290,000 active; also: potency is read from the fitted curve at half-maximal effect; % is scaled to controls: 0 for no effect and ±100 for the full control effect; nearly all actives have a fitted effect of over 55% in size
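Giardia FBPA (40 nM reagent) was preincubated 10 min at RT with compound (up to 57.5 uM final), then substrate plus GAPDH/TPI/NAD/arsenate coupling system with diaphorase/resazurin was added; resorufin fluorescence (525/598 nm) was read after 20 min.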
Shiga toxin inh – Shiga toxin inhibition; inhibition, % at 38.7 µM; AID 2315; 9.2% of 290,000 active; Vero cells, Shiga toxin protein synthesis inhibition reporter; in the data active = inhibition mostly above about 28%, no sharp cut-off; inactive = mostly below about 43%; also: 0% is about no effect
Starred values were filed as active, the others as inactive; u = inconclusive; x = no result given; + = active, no number. The entries come from a sample that favours hits as a whole. Unless noted, calls follow the shape of the dose curve; as a rule, active = well fitted curve in the direction sought with a large enough effect; inconclusive = small, poorly fitted or top-dose-only effect, or another doubt; inactive = no such curve, though single readings can be large; an effect the other way counts as inactive or inconclusive.

SMILES	CHX counter	Tb PYK inh	LmPK inh	Sm TGR inh	Giardia FBPA inh	Shiga toxin inh
C/C(NC(=O)c1ccccc1F)=C1\C(=O)C[C@@H]2[C@H]1C2(C)C	14*	-13%	1%	-34%	-3%	35
O=C(CCCN1CCN(c2ccc(F)cc2)CC1)NC1c2ccccc2CSc2ccccc21 (stereo not given)	x	-8%	x	x	x	x
CC1(C)C2CC[C@]1(C)[C@@H](O)C2	x	2%	x	x	x	x
O=C(NCC1CCCO1)c1cccc(S(=O)(=O)Nc2ccc(SC(F)F)cc2)c1 (stereo not given)	x	5%	x	-1%	x	x
CCc1c(C)sc2c1CCN(Cc1ccccc1)C2c1ccccc1 (stereo not given)	x	2%	x	6%	x	x
COc1ncc2nc(-c3ccccc3)c(=O)n(C[C@H]3CCCO3)c2n1	x	5%	x	x	-6%	x
CCCOc1ccc(OC(=O)c2c(-c3ccccc3Cl)noc2C)cc1	x	-1%	x	-3%	x	x
C/C(N)=C(/C#N)C(=O)COC(=O)c1cc(-c2ccc(Br)cc2)nc2ccccc12	13*	-1%	2%	-1%	21%	6
Nc1ccc(C#Cc2ccc3sc4ccccc4c(=O)c3c2)cc1	x	2%	x	x	x	x
CCc1ccc(CN(C)C(=O)c2cc(COc3ccc(-n4cncn4)cc3)on2)cc1	19*	12%	0%	2%	5%	45
C[C@@H]1CCCCO[C@H](CN(C)C(=O)Nc2ccccc2)[C@@H](C)CN([C@H](C)CO)C(=O)c2cc(NS(=O)(=O)c3cn(C)cn3)ccc2O1	x	1%	x	x	x	x
O=C(Cc1ccccc1)Nc1nc(-c2cccs2)cs1	43*	0%	0%	-3%	-16%	105*
O=C(C1=C[C@H](c2ccc(Br)cc2)C[C@H](OCCCCO)O1)N1CCN(Cc2ccccc2)CC1	1	4%	7%	35µM*	-5%	2
CCc1ccc(-c2nc(CCl)cs2)cc1	37*	7%	u	-25%	-7%	90*
O=C(NC1CC1)c1ccc(CSCc2ccccc2Cl)o1	26*	-7%	-4%	u	x	18
COc1ccc(-c2oc3ccccc3c(=O)c2OCC(=O)O)cc1	2	-21%	-3%	1%	0%	-13
Cn1cc(-c2nc3cnc(N4CCNCC4)nc3n(C3CC3)c2=O)c2ccccc21	x	x	x	x	-4%	x
Cc1cccc(C(=O)OCC(=O)c2ccc3c(c2)OCO3)c1O	71*	-1%	-6%	2%	11%	78*
CCN(Cc1ccccc1)Cc1ccc(OCc2ccccc2)cc1	15*	19%	-1%	0%	u	26
N#CC1=C(N)C2=CCCC[C@H]2[C@H](c2ccccc2)C1(C#N)C#N	-2	-12%	1%	45µM*	-26%	2
C=CCOc1c(CNc2cccc(C(=O)O)c2)cccc1OC	37*	-2%	9%	-8%	u	71*
COc1cccc(OCc2cc(C(=O)N(C)C3CCOCC3)no2)c1	4	11%	-4%	0%	x	19
Cc1nn(C)c(C(=O)NNC(=S)Nc2ccc(Cl)cc2)c1[N+](=O)[O-]	12	-15%	8%	-19%	19%	-1
O=C1CN=C(Nc2ccccc2Cl)N1c1ccccc1	-1	-3%	-3%	4%	x	-8
O=C(NNC1OC(CO)C(O)C(O)C1O)c1cccnc1 (stereo not given)	19*	5%	-3%	-15%	-8%	50*
SMILES	CHX counter	Tb PYK inh	LmPK inh	Sm TGR inh	Giardia FBPA inh	Shiga toxin inh
CC(=O)c1ccc(OCc2cc(C(=O)NC(C)CCn3cccn3)no2)cc1 (stereo not given)	66*	-4%	-7%	7%	8%	111*
O=C(CCc1ccccc1)Nc1ccc(S(=O)(=O)N2CCCC2)cc1	-2	1%	9%	14%	10%	-1
CCOC(=O)CNC(=O)N1CCCC(CCC(=O)NCc2ccc(F)c(F)c2)C1 (stereo not given)	-2	0%	4%	21%	2%	15
Cc1ccc(C(=O)Nc2ccc(N3CCN(C)CC3)cc2)cc1	34*	-7%	1%	-13%	4%	56*
Cc1cccc(NC(=O)CNC(=O)c2ccco2)n1	x	-1%	x	0%	x	x
Cc1ccc(NC(=O)C2C3C=CC4(O3)C2C(=O)N(CCCN2CCCC(C)C2)C4C(=O)NC2CCCCC2)cc1 (stereo not given)	-5	6%	7%	1%	0%	4
CCCCNC(=O)c1c(N)n(/N=C/c2ccccn2)c2nc3ccccc3nc12	14	x	-2%	3%	2%	9
N/C(=N\OC(=O)c1ccc(Cl)cc1Cl)c1ccccn1	-8	-32%	7.1µM*	0%	-2%	-20
COc1cccc(C2CC(=O)N3CN(C4CCCCC4)CSC3=C2C#N)c1 (stereo not given)	x	u	x	2.5µM*	x	x
Cn1c(=O)c2sccc2n2c(CCCC(=O)NC3CCN(Cc4ccccc4)CC3)nnc12	-3	2%	5%	-17%	-15%	-5
O=C1N=C(N2CCN(c3ccccc3)CC2)S/C1=C/c1ccco1	2	-3%	-1%	u	-8%	3
CCOC(=O)c1cnc2oc3ccccc3n2c1=O	58*	-2%	-2%	7%	5%	x
Cc1nc2ccccn2c1C(=O)N/N=C/c1cc(C)n(-c2ccc(Br)cc2)c1C	16*	2%	-1%	-12%	-5%	29
COc1ccc(CNC(=O)c2cc(C)nc3c2c(C)nn3-c2cccc(Cl)c2C)cc1	x	3%	x	8%	x	x
CNc1c([N+](=O)[O-])cnn1-c1ccc(C)cc1	0	-24%	-4%	8%	8%	17
CCn1cnc2sc(C(=O)Oc3ccc(Br)cc3)c(C)c2c1=O	30*	6%	-4%	-7%	-4%	64*
CCCS(=O)(=O)c1nc(S(=O)(=O)c2ccc(C)cc2)c(NCc2ccccc2)s1	x	4%	x	-1%	x	x
CCCCn1c(CCC(=O)O)ccc1-c1cccs1	-3	-9%	10%	8.9µM*	16%	-5
Cc1ccn(-c2ccc([N+](=O)[O-])cc2)n1	12*	0%	0%	-5%	1%	42*
COc1ccc(Nc2nc(Nc3ccc(OC)cc3OC)nc(N3CCOCC3)n2)c(OC)c1	x	2%	x	-4%	x	x
O=C(O)COc1ccccc1/C=N/NC(=O)c1ccc(F)cc1	3	2%	3%	-4%	-29%	3
CCOC(=O)c1ccc2ncc(-c3ccccc3)nc2c1	46*	6%	-9%	5%	1%	123*
